Rows were chosen to be rich in hits. Some 7.3% of all compounds tested hit in one or more screens of this group.
AmpC no deterg: qHTS Inhibitors of AmpC Beta-Lactamase (assay without detergent); P00811; actives 0.52% (n = 330,000); Potency, µM (series often up to 57.1 µM), hits mostly inhibitors; AmpC nitrocefin hydrolysis, absorbance 480 nm, 0.0001% Triton; AID 485341, 2010; also: nearly all actives have a fitted effect of over 20% in size
Target sequence (P00811 whole entry, looked up): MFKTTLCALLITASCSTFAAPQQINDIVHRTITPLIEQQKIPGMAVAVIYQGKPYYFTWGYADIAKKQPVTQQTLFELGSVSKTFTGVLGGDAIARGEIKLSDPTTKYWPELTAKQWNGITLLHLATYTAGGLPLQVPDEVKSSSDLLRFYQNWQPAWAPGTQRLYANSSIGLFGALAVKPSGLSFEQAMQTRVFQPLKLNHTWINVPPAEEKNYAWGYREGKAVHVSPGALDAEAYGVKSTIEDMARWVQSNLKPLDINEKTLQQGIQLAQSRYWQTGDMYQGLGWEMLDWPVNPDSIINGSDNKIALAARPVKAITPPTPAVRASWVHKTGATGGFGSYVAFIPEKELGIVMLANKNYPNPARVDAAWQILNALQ
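AmpC (5.3 nM in the dispensed reagent) in 20 mM phosphate pH 7.0 with 0.01% (detergent screen) or 0.0001% Triton X-100 was preincubated with compounds for 15 min at room temperature. Nitrocefin was then added from an 800 uM solution, and hydrolysis was followed at 480 nm.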
AmpC detergent: qHTS Inhibitors of AmpC Beta-Lactamase (assay with detergent). AmpC hydrolysis of nitrocefin, absorbance 480 nm, 0.01% Triton. Potency, µM (highest dose often 114 µM), usual class: inhibitors. actives 0.041% (n = 370,000); also: nearly all actives have a fitted effect of over 25% in size
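20 mM phosphate pH 7.0 + 0.01% (detergent screen) or 0.0001% Triton X-100; 5.3 nM AmpC reagent; cpd preinc 15 min RT; nitrocefin (800 uM stock) to start; A480 q20 s × 4 min; Activity was normalised to no-enzyme and no-compound control wells.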
FMDV antiviral: High Throughput Screening for Foot and Mouth Disease Virus Antivirals | FMDV antiviral cell-based qHTS | Potency, µM (doses to about 57.9 µM), most hits filed as inhibitors | AID 1159524, 2015 | actives 1.2% (n = 410,000); calls by dose curve; tested in HEK293T cells; also: read-out not given here; nearly all actives have a fitted effect of over 45% in size
HCMV antiviral: qHTS Assay for inhibitors of the human cytomegalovirus (HCMV); HFF cells, HCMV-luciferase reporter, 72 h; active compounds read low; AID 1259415, 2018; actives 4.5% (n = 410,000); activity change, negative = inhibition, % at 57.5 µM; in the data active = activity change below about -60%; inconclusive = no clear call, values can overlap the other calls; inactive = above about -39%
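Cell-based, HFFs, 1000 cells/well, 16 h 37C; cpds in DMSO + HCMV-luc, MOI 1 PFU/cell; 72 h 37C; OneGlo luminescence after 5 min RT; norm. to buffer vs Salinomycin 10uM.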
HCV inh: qHTS Assay for Inhibitors of Hepatitis C Virus (HCV); Huh7.5.1 HCVcc-Cre infection, luciferase reporter, 44 h; Potency, µM (series often up to 41.8 µM), hits mostly inhibitors; actives 3.4% (n = 340,000); AID 651820, 2012
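Antiviral activity was scored by luciferase reporter output from cells infected with HCVcc-Cre (~0.5 moi) in presence of compound, 44 h infection period, cells seeded 1,000/well 4 h prior.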
Large screens that a line does not name were inactive. Unless noted, calls follow the shape of the dose curve; as a rule, active = well fitted curve in the direction sought with a large enough effect; inconclusive = small, poorly fitted or top-dose-only effect, or another doubt; inactive = no such curve, though single readings can be large; an effect the other way counts as inactive or inconclusive.

CCN1C(=O)CS/C1=N\S(=O)(=O)c1ccc(Cl)cc1	none
O=c1c(O)c(-c2ccc(O)cc2)oc2cc(O)cc(O)c12	HCV inh 6.3µM (no result: AmpC no deterg, AmpC detergent, HCMV antiviral)
COc1cccc(-c2nc(CS(=O)(=O)CC(=O)Nc3ccccc3C)c(C)o2)c1	HCV inh inconclusive
CCCS(=O)(=O)c1ncc(Cl)c(C(=O)Nc2ccc(S(=O)(=O)Nc3ncccn3)cc2)n1	none
Cc1cc(S(=O)(=O)NCCCN2CCOCC2)ccc1Br	AmpC detergent inconclusive
S=C(NCc1cccs1)Nc1cccc(Cl)c1	HCMV antiviral -69
O=C(NCCN1CCCCC1)c1ccc(Cn2c(SCc3ccccc3)nc3cccnc32)cc1	none (no result: AmpC no deterg, HCV inh)
CC(NC(=S)NC1CCCCC1)c1ccccc1 (stereo not drawn)	HCMV antiviral inconclusive, HCV inh inconclusive
FC(F)(F)c1cccc(NC(=S)Nc2cccc(NC(=S)Nc3cccc(C(F)(F)F)c3)n2)c1	AmpC no deterg 7.9µM, HCMV antiviral inconclusive, HCV inh 10µM
Cc1ccc(OCCSc2nc3ccccc3n2CC(=O)N2CCOCC2)cc1C	none (no result: AmpC no deterg, HCV inh)
CCOC(=O)c1sc2ncnc(N3CCN(CC)CC3)c2c1C	AmpC detergent inconclusive, HCMV antiviral inconclusive, HCV inh inconclusive
Cc1nnsc1-c1nnc(SCC(=O)c2ccc(F)cc2)n1C1CC1	none
CC1CCN(CCC(=O)Nc2ccc3c(c2)CCC3)CC1	HCMV antiviral -80, HCV inh inconclusive (no result: FMDV antiviral)
COc1cc(NC(=O)c2csc(C(O)c3ccc(C(C)(C)C)cc3)n2)cc(OC)c1OC (stereo not drawn)	none (no result: AmpC no deterg, AmpC detergent, FMDV antiviral, HCV inh)
CC(=O)c1ccc(N2CCN(Cc3cc(=O)n4c(-c5ccccc5)csc4n3)CC2)cc1	HCV inh 13µM (no result: AmpC no deterg, AmpC detergent)
CCOc1c(Cl)cc(Cl)cc1CNCCSc1nnnn1C	none (no result: AmpC no deterg, HCV inh)
Cc1ccc(N(CCCCN2C(=O)c3ccccc3C2=O)C(=O)c2cccc([N+](=O)[O-])c2)cc1	none
CCCCCn1c(=O)[nH]c2cc(C(=O)N3CCN(c4ccc(F)cc4)CC3)ccc2c1=O	FMDV antiviral inconclusive, HCMV antiviral -76, HCV inh inconclusive (no result: AmpC no deterg, AmpC detergent)
CCSc1nnc(NC(=O)NC(CC)(C(F)(F)F)C(F)(F)F)s1	FMDV antiviral inconclusive, HCMV antiviral -79, HCV inh inconclusive
C/C(=N\Nc1ccc(Cl)cc1)c1ccccn1	none (no result: HCV inh)
O=C(Cc1ccc(Cl)cc1)N/N=C/c1c(Cl)cccc1Cl	none
COc1cc(/C=N/NC(=O)c2ccncc2)ccc1Oc1ccc([N+](=O)[O-])cn1	HCMV antiviral inconclusive
CC(=NNC(=S)SCc1ccccc1)c1ccccn1	FMDV antiviral inconclusive, HCMV antiviral -96.5, HCV inh 0.316µM (no result: AmpC no deterg, AmpC detergent)
Clc1ccc(CSc2nnc(/C=C/c3ccccc3)o2)cc1	AmpC no deterg 0.159µM
O=C(c1ccccc1)c1cc([N+](=O)[O-])ccc1N1CCCC1	FMDV antiviral inconclusive, HCMV antiviral -61.4, HCV inh inconclusive
CCOc1ccccc1NC(=S)NCCc1ccccc1	HCMV antiviral inconclusive, HCV inh inconclusive
COc1ccc(F)cc1S(=O)(=O)Nc1ccc2c(c1)CCCN2C(=O)c1cccs1	HCMV antiviral -74.8 (no result: AmpC no deterg, HCV inh)
CCOc1ccccc1N(C)C(=O)Cn1nc(Cc2cccnc2)c2ccccc2c1=O	HCMV antiviral -72 (no result: AmpC no deterg, HCV inh)
CC1=NN(c2ccccc2)C(=O)/C1=C/C=C/c1ccccc1	FMDV antiviral 35µM, HCMV antiviral -69
COc1cccc(NC(=O)CCc2nc(-c3cccs3)no2)c1	none
CCN1CCC(N(Cc2ccc3c(c2)OCO3)C(=O)Nc2cc(Cl)ccc2C(=O)OC)CC1	HCMV antiviral -80 (no result: AmpC no deterg, HCV inh)
O=C(Nc1ccccc1)N1N=CCC1c1ccccc1 (stereo not drawn)	HCMV antiviral inconclusive
O=C(O)c1ccc(/C=N/Nc2ncc(Cl)cc2Cl)cc1	none
CCc1cc(=O)oc2c3c(cc(OCC(=O)N[C@H](C(=O)O)[C@H](C)CC)c12)OC(C)(C)CC3	HCMV antiviral inconclusive
Cc1ccc(SCC(=O)NNC(=O)CNC(=O)c2ccc(Br)cc2)cc1	none (no result: AmpC detergent)
CNc1ncnc2c1ncn2[C@@H]1O[C@H](CO)[C@@H](O)[C@H]1O	none
CCCOC(=O)c1ccc(NC(=O)c2cccc(S(=O)(=O)N3CCN(C(C)=O)CC3)c2)cc1	HCV inh inconclusive
COc1ccc([C@H]2CC(=O)C=C(C#CC(C)(C)C)C2)cc1	none
Cc1cccc(NC(=O)c2ncn3c2C(=O)N(C)CC3)c1	none (no result: AmpC no deterg, AmpC detergent, HCV inh)
COc1ccc(NC(=O)c2cc3ccc(O)cc3o/c2=N\O)cc1	AmpC detergent inconclusive, FMDV antiviral inconclusive, HCV inh 22.4µM
Cc1cccc(-c2nc3c4ccccc4nc(NCCc4ccccc4)n3n2)c1	none (no result: AmpC no deterg, HCV inh)
O=C(NCc1ccccc1)/C(=C/c1ccc([N+](=O)[O-])cc1)NC(=O)c1ccco1	AmpC detergent inconclusive
CCCCCCc1cc2cc(C(=O)OCC)c(=O)oc2cc1O	none
O=C(Cc1coc2ccc3ccccc3c12)NCc1ccccc1	AmpC detergent inconclusive, HCV inh 10µM
COc1ccc(-c2cc3ccccc3n2CC(O)CN2CCCCC2)cc1 (stereo not drawn)	HCMV antiviral -81
CC(C)(C)c1ccc(C(=O)NCc2nnc(SCC(=O)NCC3CCCO3)o2)cc1 (stereo not drawn)	HCMV antiviral inconclusive
CSc1ncc(Cl)c(C(=O)Nc2ccc(S(=O)(=O)N3CCC(C)CC3)cc2)n1	FMDV antiviral inconclusive, HCMV antiviral -77 (no result: AmpC no deterg, HCV inh)
O=[N+]([O-])c1cc(S(=O)(=O)NCc2ccco2)ccc1NN=Cc1ccccn1	none (no result: AmpC no deterg, AmpC detergent, FMDV antiviral, HCV inh)
COCc1cc(N2CCNC[C@@H]2C)ccc1N1CCS(=O)(=O)CC1	none (no result: AmpC no deterg, AmpC detergent, FMDV antiviral, HCV inh)
CCN1C(=O)c2ccccc2Sc2ccc(C(=O)NC(C)C)cc21	HCMV antiviral -101
COc1ccc2c(c1)CCC/C(C)=C/C(=O)c1ccccc1O2	none (no result: AmpC no deterg, AmpC detergent, FMDV antiviral, HCV inh)
Cc1nn(-c2ccccc2)c(C)c1NC(=O)COc1ccc(F)cc1Cl	FMDV antiviral 20µM, HCMV antiviral inconclusive, HCV inh inconclusive

Bioassay records from PubChem.
